Compounds without any hit were thinned out: in the full panel of roughly 83,000, 20% have a hit.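 48-hour exposure, single concentration, 96-well plates; percent growth endpoint where 0 means no net growth. Active: below 10.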 Values without a mark were called inactive. Active and inactive are the calls of the source.
How the values were obtained:
Test in all cases: NCI-60 one-dose screen, 48 h (100 = growth as untreated, 0 = no growth, -100 = all killed)
Conditions in all cases: 10 µM
[1] = tested on: NCI-H23 lung
[2] = tested on: NCI-H226 lung
[3] = tested on: NCI-H322M lung
[4] = tested on: HOP-62 NSCLC
[5] = tested on: NCI-H460 lung
[6] = tested on: HOP-92 NSCLC
[7] = tested on: NCI-H522 lung
[8] = tested on: A549/ATCC NSCLC
[9] = tested on: 786-0 renal
[10] = tested on: COLO 205 colon

| Compound | growth [1] | growth [2] | growth [3] | growth [4] | growth [5] | growth [6] | growth [7] | growth [8] | growth [9] | growth [10] |
| --- | --- | --- | --- | --- | --- | --- | --- | --- | --- | --- |
| O=C(Cc1nc2ccc([N+](=O)[O-])cc2nc1CC(=O)c1cccnc1)c1cccnc1 | 52.7% | 52.2% | 51% | 25.6% | 48.1% | 69.8% | 18.5% | 64.8% | 15.8% | 121% |
| O=C1NC(=O)C2C(=O)NC(=O)C1C21CCc2ccccc21 (stereo not given) | 91.8% | 87.7% | 106% | 94.3% | 115% | 89.5% | 97.4% | 103% | 101% | 125% |
| Cc1cc2nc(CC(=O)c3cccc([N+](=O)[O-])c3)c(=O)[nH]c2cc1C | 80.3% | 90.7% | 93.8% | 101% | 87.6% | 74.9% | 70.4% | 97.9% | 85.5% | 110% |
| COC(=O)c1cc(-c2ccc(Cl)c(Cl)c2)[nH]c(=O)c1C#N | 107% | 94.6% | 95.4% | 95.5% | 109% | 91.4% | 97.6% | 101% | 91.7% | 114% |
| O=[N+]([O-])c1cccc(C(F)(F)F)c1 | 101% | 98.5% | 132% | 96.9% | 98.1% | 87.8% | 85.5% | 94.7% | 107% | 108% |
| CCOC(=O)c1cc(/C=C/c2ccc(Cl)cc2Cl)on1 | 47.4% | 14.9% | 81.6% | 81% | 3.82% (active) | 100% | 54.5% | 91.6% | -68.6% (active) | 57.4% |
| CC1(C)S(=O)(=O)OCCOS1(=O)=O | 103% | 102% | 100% | 98.4% | 105% | 83.8% | 99.6% | 92% | 102% | 116% |
| O=C(c1ccccc1)C1CCC1 | 102% | 102% | 101% | 94.5% | 107% | 86.6% | 85.9% | 71.6% | 107% | 112% |
| c1csc(-c2cc(-c3cc(-c4cccs4)[nH]n3)n[nH]2)c1 | 91% | 79.1% | 94.4% | 88.3% | 107% | 93.6% | 88.9% | 107% | 98.9% | 114% |
| O=C(NN=C1CCCCC1)C(=O)NN=C1CCCCC1 | 105% | 101% | 124% | 98.1% | 117% | 101% | 98.7% | 116% | 105% | 106% |
| COc1cc(C(=O)N/N=C/c2cccc([N+](=O)[O-])c2)cc(OC)c1OC | 61.7% | 77.8% | 87.2% | 77.1% | 18.5% | 70.7% | 19.6% | 65.7% | 78.2% | 30.2% |
| c1ncc2[nH]cnc2n1 | 104% | 99.5% | 85.7% | 104% | 105% | 89.4% | 89.2% | 86.7% | 95.2% | 101% |
| [O-][N+](=Nc1cccc(Cl)c1)c1cccc(Cl)c1 | 94.5% | 114% | 95.9% | 107% | 99% | 94.1% | 148% | 95.1% | 109% | 116% |
| CCCNC(=O)c1ccc(S(N)(=O)=O)cc1 | 118% | 108% | 121% | 82.8% | 108% | 88.9% | 115% | 112% | 75.4% | 132% |
| CC(=O)N(C)c1ccc([N+](=O)[O-])cc1 | 101% | 105% | 114% | 111% | 117% | 94.5% | 106% | 106% | 105% | 114% |
| CC1Cc2ccccc2O1 (stereo not given) | 98.6% | 107% | 131% | 108% | 109% | 109% | 114% | 103% | 109% | 110% |
| CC(C)COC(=O)COC(=O)OCCOCCOC(=O)OCC(=O)OCC(C)C | 100% | 100% | 118% | 98.1% | 114% | 95.7% | 95.9% | 109% | 103% | 117% |
| CCOC(=O)c1cc(/C=C/c2cccc(Cl)c2)on1 | 81.1% | 95.1% | 96.1% | 99.9% | 99.3% | 88.8% | 74.6% | 104% | 97.7% | 119% |
| Cc1nc2c(ccc3ccccc32)s1 | 98% | 109% | 116% | 103% | 115% | 93.7% | 103% | 98.6% | 101% | 110% |
| c1ccc(Sc2ccccc2)cc1 | 105% | 103% | 118% | 104% | 106% | 90.9% | 139% | 96.6% | 113% | 115% |
| CCOC(=O)/C(=C/c1ccc(OC)cc1)N(CC)CC | 96.3% | 97% | 105% | 103% | 103% | 81.4% | 94.1% | 101% | 103% | 115% |
| CC(=O)OCC1=CC2OC(=O)C3=COC(OC4OC(CO)C(O)C(O)C4O)C1C32 (stereo not given) | 72.4% | 105% | 104% | 108% | 120% | 89.3% | 93.5% | 138% | 98.9% | 114% |
| C/C(=C\c1cc(Cl)ccc1OCC(=O)O)[N+](=O)[O-] | 96.2% | 108% | 118% | 103% | 123% | 101% | 75.6% | 92% | 117% | 115% |
| c1c(-c2cc(C3CC3)[nH]n2)n[nH]c1C1CC1 | 94.3% | 95.2% | 94.8% | 98.6% | 83.4% | 89% | 79% | 88.8% | 94.3% | 102% |
| CCOc1ccc2[nH]c(=S)sc2c1 | 94.4% | 109% | 105% | 99.1% | 110% | 82.2% | 104% | 103% | 99.7% | 112% |
| COC(=O)c1[nH]c(=O)c(C#N)c(C(=O)OC)c1C(=O)c1ccccc1 | 95.4% | 97.7% | 101% | 94.2% | 102% | 101% | 99.7% | 93.7% | 100% | 123% |
| O/N=C/c1ccc(O)cc1O | 105% | 108% | 117% | 101% | 109% | 92% | 86% | 91.4% | 108% | 111% |
| CCOc1ccc(I)cc1 | 96.7% | 103% | 120% | 107% | 108% | 90.3% | 105% | 104% | 109% | 111% |
| CN(C)Cc1cc(C(C)(C)CC(C)(C)C)ccc1O | 91% | 91.2% | 100% | 91.6% | 100% | 77.1% | 68.4% | 111% | 92.9% | 97.1% |
| CCOC(=O)C(C#N)Cc1ccccc1 (stereo not given) | 105% | 112% | 116% | 116% | 117% | 101% | 111% | 109% | 109% | 123% |

Source: PubChem BioAssay (NCI)
